Data: PubChem BioAssay AID686978 (National Center for Advancing Translational Sciences (NCATS), 2013)
Out of some 420,000 compounds screened, about 64,000 (15%) were called active. Not shown: some 27% with an inconclusive outcome. Calls follow the shape of the dose curve; as a rule, active = well fitted inhibition curve with a large enough effect; inconclusive = small, poorly fitted or top-dose-only effect; inactive = flat fitted curve, though single readings scatter. A selection follows. Entries that show only a call come without a potency.
Potency is read from the fitted curve at half-maximal effect.

Assay: qHTS for Inhibitors of human tyrosyl-DNA phosphodiesterase 1 (TDP1): qHTS in cells in absence of CPT; also: nearly all actives have a fitted effect of over 55% in size
Conditions: DT40 Tdp1-/- hTDP1 cells, no CPT, ATP luminescence, 48 h; activity change, negative = growth inhibition: at 46.2 µM (top of the series)
How it was run: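 Cells were dispensed at 400 per well, compounds added by pin tool, plates incubated ≥48 hr at 37 °C, then CellTiter-Glo added for 30 min at room temperature before luminescence reading. Line: DT40 Tdp1-/- complemented with hTDP1; camptothecin omitted.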
For `CC(C)Cc1ccc(-c2cc3nc(NCc4cccc(Cl)c4)ccn3n2)cc1`, the Potency was 18.4 µM (active). In the case of `C=CCOc1cccc(CNn2cn[nH]c2=S)c1`, the Potency is reported as “inactive”. For `CC(OC(=O)CNC(=O)c1ccc(Cl)c([N+](=O)[O-])c1)C(=O)NCc1ccco1` (configuration not stated), the Potency was “inactive”. For `COc1ccc(-c2n[nH]c(C)c2-c2ccccc2OC)c(O)c1`, the Potency was 20.6 µM (active). With `CC(=O)Nc1ccc(NC(=O)c2sc3nc4c(c(-c5ccc(C)cc5)c3c2N)CCC4)cc1` the Potency was “inactive”. With `CCN(CC(=O)NC(=O)NCc1ccccc1)Cc1nc2ccccc2c(=O)[nH]1` the Potency was “inactive”. With `COc1ccc(N(C)C(=O)CCS(=O)(=O)c2cccc3nsnc23)cc1` the Potency was “inactive”. With `CN(CC(=O)Nc1ccc(N2CCOCC2)cc1)CC(=O)Nc1ccccc1[N+](=O)[O-]` the Potency was “inactive”. With `Cc1ccc(-c2csc(NC(=O)C3=COCCO3)n2)cc1C` the Potency was 4.11 µM (active). For `CCO/N=C(/C)c1c(O)cc(-c2ccccc2)n(-c2ccccc2)c1=O`, the Potency was “inactive”. In the case of `CCN(C[C@H]1N[C@@](CC)(C(=O)OC)[C@H]2C(=O)N(Cc3ccccc3)C(=O)[C@@H]12)S(=O)(=O)c1ccc(C(F)(F)F)cc1`, the Potency is reported as 18.4 µM (active). In the case of `CC/C=C/C(=O)N1CC2(CC(c3cccc(NC(=O)CC)c3)=NO2)C[C@H]1C(N)=O` (some centres not stated), the Potency is reported as “inactive”. With `Cn1nnnc1SCCNCc1ccc(Cl)c(Cl)c1` the Potency was “inactive”. For `O=C(Nc1cc2ccccc2oc1=O)C1CCCCC1`, the Potency was “inactive”. In the case of `O=C(COC(=O)c1ncc(Cl)c(Cl)c1Cl)NC1CCS(=O)(=O)C1` (configuration not stated), the Potency is reported as “inactive”. In the case of `Fc1ccc(-c2nnc(CSc3nnc(-c4ccc5c(c4)OCO5)o3)o2)cc1`, the Potency is reported as “inactive”. In the case of `O=c1oc(/C=C/c2ccccc2)nc2ccccc12`, the Potency is reported as “inactive”. In the case of `COn1c(=O)c(=O)n(OC)c2ccccc21`, the Potency is reported as “inactive”. For `COc1ccc(-n2ncc3c(SCC(=O)NNC(C)=O)ncnc32)cc1`, the Potency was “inactive”. In the case of `COCCNC(=O)c1ccccc1-c1nc(-c2ccccc2Cl)no1`, the Potency is reported as “inactive”. With `O=C(Cc1nc2ccccc2[nH]c1=O)c1ccc(Cl)cc1` the Potency was “inactive”. In the case of `Cc1c(CCO)sc[n+]1CC(=O)c1ccc2ccccc2c1`, the Potency is reported as 15.8 µM (active). For `CCOCCCNC(=O)c1cc2c(=O)n3ccccc3nc2s1`, the Potency was “inactive”. With `CC(=O)NC(Cc1ccccc1)C(=O)NC1CCN(c2ncccc2[N+](=O)[O-])CC1` (configuration not stated) the Potency was “inactive”. In the case of `COc1cc(N=Cc2c(O)c3ccccc3oc2=O)c(OC)cc1Cl`, the Potency is reported as “inactive”. For `O=C(CCCN1C(=O)c2ccccc2C1=O)Oc1ccc(Cl)cc1`, the Potency was “inactive”. In the case of `Cc1cc(C)cc(NC(=O)C(OC(=O)c2ccc(O)cc2)c2ccccc2)c1` (configuration not stated), the Potency is reported as “inactive”. With `NC(=O)CC[C@@H]1NC(=O)[C@H](CO)NC(=O)c2cc([N+](=O)[O-])cc(I)c2NCC[C@@H](C(N)=O)NC1=O` the Potency was “inactive”. With `O=C(N[C@H]1CC[C@H](CC(=O)N2CCCCC2)O[C@@H]1CO)c1cccc(F)c1` the Potency was “inactive”. For `O=S(=O)(Cc1cc(Sc2ccccc2)nc(-c2ccccc2)n1)c1ccccc1`, the Potency was 23.1 µM (active). With `CC(C)(C)c1ccc(S(=O)(=O)N2CCN(C(=O)c3ccc4c(c3)C(=O)N(Cc3ccncc3)C4=O)CC2)cc1` the Potency was “inactive”. In the case of `COc1ccccc1-n1c(SCC(=O)O)nc2sc3c(c2c1=O)CCC3`, the Potency is reported as “inactive”.
